High-throughput results (PubChem BioAssay)
Compounds with a hit are over-represented: about 10% of the library has one in this group of screens.
BAZ2B block = inhibitors of human BAZ2B bromodomain. Potency, µM (highest dose often 114 µM), most hits filed as inhibitors. AID 504333. AlphaScreen BAZ2B-H3K14Ac peptide displacement. hit rate 4.4% among 360,000. Q9UIF8; further: nearly all actives have a fitted effect of over 60% in size
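Protein-peptide AlphaScreen: BAZ2B 50 nM, b-H3K14Ac 50 nM, 1x PBS pH 7.4 + 0.01% Tween-20. Preincubation 30 min RT; cpd 30 min RT (top 110 uM); beads 20 min RT, light-protected.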
G9a block = inhibitors of human histone lysine methyltransferase G9a. G9a H3K9 monomethylation, AlphaScreen, 2 h. Potency, µM (top dose mostly 102 µM), actives largely listed as inhibitors. AID 504332. hit rate 8.8% among 350,000; further: nearly all actives have a fitted effect of over 75% in size
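Compounds were preincubated with 20 nM G9a for 15 min, after which biotinylated H3K9 peptide (500 nM) and SAM (20 uM) started a 2 h room-temperature reaction. Monomethylated product was quantified by antibody-based AlphaScreen chemiluminescence.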
Six1-Eya2 blk = blocks human Six1 binding to Eya2; Q15475+O00167; AlphaScreen GST-Six1/His-Eya2 binding, biochemical; stronger effect = lower value; activity change, % (test concentration not listed); hit rate 0.56% among 360,000; in the data active means activity change below about -65%; inconclusive means mostly about -30% to -63%
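GST-Six1 + His-Eya2 (5X stock: 250/500 nM); Tris pH 8.0, 300 mM NaCl, 0.05% BSA, 0.02% Tween 20; GSH donor/Ni acceptor beads; 1 h 37 °C dark; AlphaScreen readout.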
JMJD2A Tudor = blocks the human JMJD2A Tudor domain. AlphaScreen JMJD2A-Tudor / H3K4me3 peptide binding. hit rate 4.4% among 390,000. Potency, µM (top dose mostly 114 µM), usual class: inhibitors. O75164; further: nearly all actives have a fitted effect of over 50% in size
CtBP-E1A blk = blocks the CtBP interaction with E1A | hit rate 0.49% among 340,000 | AID 651724 | AlphaScreen GST-E1A/His-CtBP binding, 1536-well; stronger effect = lower value | activity change, % (test concentration not listed); in the data active means activity change below about -65%; inconclusive means mostly about -30% to -63%
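Protein mix (5X: 125 nM each GST-E1A, His-CtBP) was incubated with pinned compound 2 h at 37 deg C in dark, in 50 mM Tris pH 8.0 buffer with 300 mM NaCl. Glutathione donor and nickel acceptor beads followed; AlphaScreen signal read after 1 h.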
HP1b binding inh = HP1-beta chromodomain-methylated histone interaction inhibition. AlphaScreen HP1-beta / biotin-H3K9me3 peptide binding. AID 540317. hit rate 0.56% among 390,000. P83916. Potency, µM (highest dose often 114 µM), actives largely listed as inhibitors; further: nearly all actives have a fitted effect of over 70% in size
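HP1-beta protein (50 nM final) preincubated 30 min at room temperature with biotinylated H3(1-18)K9me3 peptide (50 nM) in PBS pH 7.4, 0.01% Tween-20, then compound added for 30 min. AlphaScreen streptavidin donor/nickel chelate acceptor beads (10 ug/mL final), 30 min dark, luminescence read.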
Hits are given with their value; n = inactive; u = inconclusive; x = no result shown; [ ] = another dose, or the depositor's remark. Unless noted, the call rests on the fitted dose curve; in most records, active means well fitted inhibition curve with a large enough effect; inconclusive means small, poorly fitted or top-dose-only effect; inactive means no such curve, though single readings can be large or run the other way.

SMILES	BAZ2B block	G9a block	Six1-Eya2 blk	JMJD2A Tudor	CtBP-E1A blk	HP1b binding inh
CCOC(=O)c1c(-c2ccccc2)csc1NC(=S)N(CC)CC	n	22µM	n	n	n	n
Cc1ccc(-n2cc(C(=O)c3ccccc3O)cn2)cc1	n	x	n	n	n	n
COc1cc(C2/C(=C(/O)c3ccc(F)cc3)C(=O)C(=O)N2CCCC(=O)O)ccc1O (stereo not drawn)	56µM	x	n	u	n	n
Cc1cc(NC(=O)CSc2ccc3nnc(-c4cccc(F)c4)n3n2)no1	n	22µM	n	n	n	n
CCc1ccc(Nc2n[n+](-c3ccccc3)c(-c3ccc(C(=O)O)cc3)s2)cc1	35µM	32µM	n	79µM	n	n
O=C(c1cccc(-n2cccc2)c1)N1CCN(S(=O)(=O)c2ccccc2)CC1	8.9µM	n[2.33 µM]	u	5.6µM	n	13µM
Cc1ccc(S(=O)Cc2nc(-c3ccc(C(=O)NC(C)c4ccccc4)cc3)oc2C)cc1 (stereo not drawn)	n	u	x	n	x	n
C/C(=N\NS(=O)(=O)c1ccc(C)c([N+](=O)[O-])c1)c1ccc2c(c1)OCO2	n	45µM	n	n	x	n
CCc1ccc(-n2c(C)nnc2SCc2nc(-c3ccc(OC)cc3)no2)cc1	n	n	x	n	x	n
CC(=O)N(CCC(Cc1ccccc1)c1ccco1)Cc1ccco1 (stereo not drawn)	u	u	n	n	n	n
CN1C(=O)Cc2cc(S(=O)(=O)N3CCOCC3)ccc21	n	40µM	n	n	n	n
COc1ccc(C)cc1NS(=O)(=O)c1ccc2c(c1)[C@H]1C=CC[C@H]1[C@@H](c1cccc(Cl)c1)N2	u	2.8µM	x	u	x	n
Cc1ccc(-n2[nH]c(C)c(/C=N/c3cccc(C)n3)c2=O)cc1	n	50.1µM	n	n[11.4 µM]	n	n
O=[N+]([O-])c1ccc(Cl)c(S(=O)(=O)/N=C(/Sc2ccc(Br)cc2)c2ccccc2)c1	x	x	x	u	x	n
CSCc1nc2sc(C(=O)Nc3nc(C)cs3)c(C)c2c(=O)[nH]1	u	44.7µM	n	n	n	n
O=C(CSc1ccc([N+](=O)[O-])cn1)Nc1ccc2c(c1)OCO2	u	45µM	n	n	n	n
O=C(Cn1ccn(-c2ccc(F)cc2)c(=O)c1=O)NCCc1ccccc1	u	n	x	n	x	n
CCCCN(CCCNC(=O)c1c(C)oc2nc[nH]c(=O)c12)Cc1ccccc1	n	n	x	n	x	n
Cc1ccc(S(=O)(=O)N2CCN(C3CC4CCC3C4)CC2)cc1 (stereo not drawn)	32µM	8.9µM	n	14µM	n	32µM
CCOC(=O)N1CCN(C(=O)c2ccc3c(c2)N(CC)CCS3)CC1	n	35µM	n	n	n	n
CCCOCc1cc(CN2CCN(c3cccc(Cl)c3)CC2)c(O)c2ncccc12	31.6µM	n	x	12.6µM	x	n
CC(=O)Oc1ccc2nc(-c3ccco3)oc(=O)c2c1	n	n	n	28µM	n	n
Cc1ccc([N+](=O)[O-])cc1S(=O)(=O)N1CCn2cccc2C1c1ccc(F)c(F)c1 (stereo not drawn)	u	u	x	u	x	n
CC(=NCCCn1ccnc1)C1=C(O)c2ccccc2C1=O	45µM	n	n	n	n	n
O=C(COC(=O)c1cc(-c2cccs2)nc2ccccc12)c1ccc(Br)cc1	n	n	x	n	x	n
SMILES	BAZ2B block	G9a block	Six1-Eya2 blk	JMJD2A Tudor	CtBP-E1A blk	HP1b binding inh
CCCCNc1nc(Oc2ccc(OCCC)nn2)nc(N(C)C)n1	n	n	x	n	x	n
COC(=O)c1ccc2c(=O)n(CCCCCC(=O)NCCc3ccccc3)c(=O)[nH]c2c1	n	n	x	n	x	n
Cc1ccc(S(=O)(=O)N(C)c2ccc(C(=O)NCc3ccccc3F)cc2)cc1	n	50µM	n	n	n	n
Cn1c(=O)c2c(-c3ccccc3)n(Cc3cccnc3)cc2n(C)c1=O	n	10µM	n	n	n	n
CNC(=S)N(Cc1ccc(OC)cc1)Cc1cc2cc(C)ccc2[nH]c1=O	n	n	n	n	n	n
O=c1cc[nH]c2c(C(F)(F)F)cccc12	n	n	n	n	n	n
O=C(c1ccc(C(=O)N2CCOCC2)nc1)N1CCOCC1	n	u	n	40µM	n	n
O=[N+]([O-])c1cccc(/C=N/n2c(-c3cccnc3)n[nH]c2=S)c1	n	1.78µM	n	3.98µM	n	u
Cc1cc(C)cc(OC(C)C(=O)Nc2c(C(=O)c3ccccc3)oc3ccccc23)c1 (stereo not drawn)	n	n	x	n	x	n
Nc1cc(=O)[nH]c(SCC(=O)Nc2nc3ccc([N+](=O)[O-])cc3s2)n1	u	39.8µM	x	x	x	x
